Assay outcomes as filed in PubChem BioAssay.
Hits are enriched below; roughly 21% of the tested compounds scored in any of these assays.
ELG1 repair inh – qHTS screen for small molecules that inhibit ELG1-dependent DNA repair in human embryonic kidney (HEK293T) cells expressing luciferase-tagged ELG1; Potency, µM (titrated, usually from 46.1 µM), actives largely listed as inhibitors; 330,000 compounds, 2.3% hits; HEK293T ELG1-luciferase reporter, luminescence, 16 h; DNA damage induced by 5-fluorouridine; AID 504467, 2011; note: nearly all actives have a fitted effect of over 55% in size
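Reporter activity after DNA damage by 5-fluorouridine is monitored. Compound-treated cells incubate 16 hr at 37 °C, then ONE-Glo is added for 30 min before luminescence reading.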
VP16 counter – VP16 counterscreen qHTS for inhibitors of ROR gamma transcriptional activity. 310,000 compounds, 3.5% hits. Potency, µM (doses to about 53.6 µM), hits mostly inhibitors. Drosophila S2 Gal4-VP16 UAS-luciferase, luminescence, 20 h. AID 2546, 2010;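 note: Gal4-VP16 expression switched on by copper sulfate through the metallothionein promoter; nearly all actives have a fitted effect of over 50% in size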
RORgamma inh – qHTS for inhibitors of ROR gamma transcriptional activity. Nuclear receptor ROR-gamma (Mus musculus), P51450. Drosophila S2 Gal4-RORgamma UAS-luciferase reporter, 20 h. Potency, µM (highest dose often 53.6 µM), usual class: inhibitors. 310,000 compounds, 5.4% hits. AID 2551, 2010; note: nearly all actives have a fitted effect of over 60% in size
Target sequence (P51450 whole entry, looked up, the tested form may be a part): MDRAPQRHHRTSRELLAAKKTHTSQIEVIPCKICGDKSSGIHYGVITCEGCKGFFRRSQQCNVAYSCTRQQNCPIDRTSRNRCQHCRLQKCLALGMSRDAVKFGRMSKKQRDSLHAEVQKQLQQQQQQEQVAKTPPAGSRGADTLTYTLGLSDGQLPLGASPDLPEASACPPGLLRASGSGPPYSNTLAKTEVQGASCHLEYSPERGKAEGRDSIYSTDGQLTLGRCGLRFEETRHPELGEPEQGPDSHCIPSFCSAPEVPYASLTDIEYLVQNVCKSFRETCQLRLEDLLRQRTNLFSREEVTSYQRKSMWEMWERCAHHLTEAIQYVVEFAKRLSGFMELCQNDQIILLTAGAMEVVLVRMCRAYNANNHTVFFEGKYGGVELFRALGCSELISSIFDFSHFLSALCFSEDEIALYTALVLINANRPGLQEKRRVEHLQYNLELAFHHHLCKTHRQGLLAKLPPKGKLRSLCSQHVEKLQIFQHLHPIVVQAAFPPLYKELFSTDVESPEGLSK
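Stable Schneider cell line, Gal4 DNA-binding domain fused to ROR gamma, UAS-luciferase. Cmpd 1 hr RT → CuSO4 700 uM final → 20 hr RT → luciferase reagent 10 min → luminescence.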
IL1B secr inh – qHTS for Inhibitors of Inflammasome Signaling: IL-1-beta AlphaLISA Primary Screen; THP-1 LPS/ATP IL-1B secretion, AlphaLISA, 16 h; active compounds read low; activity change, % at 57.5 µM; 360,000 compounds, 4.7% hits; in the data active = activity change below about -50%; inconclusive = mostly about -30% to -49%
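THP-1 cells pretreated 1 hr with compounds (up to 57.5 uM final), then stimulated with LPS (250 ng/mL final) plus ATP (1.25 mM final); secreted IL-1B measured by AlphaLISA after 16 hr, decreased signal indicating inhibition.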
DT40 TDP1 CPT – qHTS for Inhibitors of human tyrosyl-DNA phosphodiesterase 1 (TDP1): qHTS in cells in presence of CPT; chicken DT40 Tdp1-/-;hTDP1 cells + 20 nM CPT, ATP luminescence, 48 h; 420,000 compounds, 12% hits; Potency, µM (doses to about 46.2 µM), usual class: inhibitors; note: nearly all actives have a fitted effect of over 55% in size
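Cell growth measured by CellTiter-Glo luminescence after a minimum 48 h, 37 C compound exposure with 20 nM CPT in Tdp1-knockout DT40 cells stably expressing hTDP1, seeded 400/well; qHTS titration format.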
TDP1 cell noCPT – qHTS for Inhibitors of human tyrosyl-DNA phosphodiesterase 1 (TDP1): qHTS in cells in absence of CPT; DT40 Tdp1-/- hTDP1 cells, no CPT, ATP luminescence, 48 h; Potency, µM (top dose mostly 46.2 µM), usual class: inhibitors; 420,000 compounds, 15% hits; AID 686978, 2013; note: nearly all actives have a fitted effect of over 55% in size
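Compound effects on proliferation are scored in DT40 Tdp1-/-;hTDP1 cells in the absence of CPT. ATP levels (CellTiter-Glo luminescence) are recorded after a ≥48 hr, 37 °C incubation.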
Each line names hits and unclear results; the compound was inactive in the other large screens; ! = a repeat was not active. Unless noted, calls come from the whole dose curve; as a rule, active = well fitted curve in the direction sought with a large enough effect; inconclusive = small, poorly fitted or top-dose-only effect, or another doubt; inactive = no such curve, though single readings can be large; an effect the other way counts as inactive or inconclusive.

CCOc1ccc(-n2c(-c3ccc(Br)cc3)c[n+]3c2CCCCC3)cc1	ELG1 repair inh inconclusive, VP16 counter 22.4µM, RORgamma inh inconclusive, IL1B secr inh -78.9, DT40 TDP1 CPT 4.61µM, TDP1 cell noCPT 0.366µM
CCN(CC)CCCNc1ccc2ncn3c4ccc(O)cc4c(=O)c1c23	IL1B secr inh -93, DT40 TDP1 CPT 0.15µM, TDP1 cell noCPT 0.15µM (no result: ELG1 repair inh, VP16 counter, RORgamma inh)
Cc1cc(NC(=O)/C=C/c2ccccc2Cl)n(-c2nc3ccccc3[nH]2)n1	ELG1 repair inh inconclusive, VP16 counter 1.26µM, RORgamma inh 1.78µM, DT40 TDP1 CPT inconclusive, TDP1 cell noCPT 10.3µM
COC(=O)[C@@]1(C)[C@H]2C(=O)N(Cc3ccccc3)C(=O)[C@H]2[C@H]2CN=C(SCc3ccc(C)cc3)N21	DT40 TDP1 CPT inconclusive, TDP1 cell noCPT inconclusive (no result: VP16 counter, RORgamma inh)
Cc1cccc(C)c1NC(=O)CN(Cc1ccc(Br)cc1)S(=O)(=O)c1ccccc1	DT40 TDP1 CPT inconclusive, TDP1 cell noCPT 15µM (no result: ELG1 repair inh, VP16 counter, RORgamma inh, IL1B secr inh)
O=C1SC(SC(=Nc2ccccc2)Nc2ccccc2)C(=O)N1c1ccccc1 (configuration not stated)	ELG1 repair inh inconclusive, DT40 TDP1 CPT 15µM, TDP1 cell noCPT inconclusive
CSCC[C@H](NC(=O)c1cccc(S(=O)(=O)N2CCCCC2)c1)c1nc2ccccc2[nH]1	ELG1 repair inh inconclusive, DT40 TDP1 CPT inconclusive, TDP1 cell noCPT inconclusive (no result: VP16 counter, RORgamma inh)
Cc1cccc(C)c1NC(=O)CNCC(=O)Nc1c(C)cccc1C	none
CCOC(=O)N1CCN(CC(=O)Nc2sccc2C#N)CC1	DT40 TDP1 CPT 21µM, TDP1 cell noCPT 15µM
CCOc1ccc(OCCC(=O)N(CC)CC(=O)NCc2ccc(Cl)cc2)cc1	DT40 TDP1 CPT inconclusive, TDP1 cell noCPT inconclusive (no result: VP16 counter, RORgamma inh)
CN1CCN(C(=O)C(=O)Nc2c3c(nn2-c2cccc(Cl)c2)CSC3)CC1	none (no result: ELG1 repair inh, VP16 counter, RORgamma inh, IL1B secr inh)
COCCN1C(=S)N[C@@H](c2cccc(F)c2)C(C(=O)OC)=C1C	VP16 counter 11µM!, RORgamma inh 3.5µM! (no result: IL1B secr inh, DT40 TDP1 CPT, TDP1 cell noCPT)
Cc1ccc(NCc2n[nH]c(=S)n2Cc2ccccc2)cc1Cl	VP16 counter inconclusive, RORgamma inh 3.98µM, DT40 TDP1 CPT inconclusive, TDP1 cell noCPT inconclusive
CN(C)C1=NCCN1CCC1CCCCC1	DT40 TDP1 CPT 12µM, TDP1 cell noCPT inconclusive (no result: VP16 counter, RORgamma inh)
[O-][n+]1nc2ccccc2c2ccccc21	none (no result: ELG1 repair inh, VP16 counter, RORgamma inh)
Cc1[nH]n(S(=O)(=O)Cc2ccccc2)c(=O)c1N=Nc1ccccc1Cl	ELG1 repair inh inconclusive
CC(=O)c1cc2c(cc1NC(=O)c1c(C)nn(-c3ccc(C)cc3)c1-n1cccc1)OCO2	none (no result: ELG1 repair inh, VP16 counter, RORgamma inh, IL1B secr inh)
CCC(C)(C)n1nnnc1C(c1ccc2ncccc2c1)N1CCN(c2nc3ccccc3s2)CC1 (configuration not stated)	ELG1 repair inh inconclusive, RORgamma inh inconclusive, DT40 TDP1 CPT 21µM, TDP1 cell noCPT inconclusive
Cc1ccc(C)c(C(C)NC(=S)NC2CCCCC2)c1 (configuration not stated)	VP16 counter 5.62µM, RORgamma inh 2.51µM, DT40 TDP1 CPT 25.9µM, TDP1 cell noCPT inconclusive
CN(Cc1ccccc1)C(=O)c1ccc(NC(=O)Cc2ccc(NC(=O)C3CCCN(S(=O)(=O)c4cccc([N+](=O)[O-])c4)C3)cc2)cc1 (configuration not stated)	DT40 TDP1 CPT inconclusive, TDP1 cell noCPT inconclusive (no result: ELG1 repair inh, VP16 counter, RORgamma inh)
c1ccc(Cc2nnc3n2CCN(Cc2cnc(-c4ccccc4)s2)CC3)cc1	none (no result: ELG1 repair inh, VP16 counter, RORgamma inh, IL1B secr inh)
COc1ccc2c(c1)CCc1cnc(-n3ncc(C(=O)NCCCc4ccncc4)c3C)nc1-2	TDP1 cell noCPT 18µM (no result: ELG1 repair inh, VP16 counter, RORgamma inh, IL1B secr inh)
COc1ccc(S(=O)(=O)N2CCCCC2)cc1NC(=O)CN(Cc1ccco1)Cc1ccco1	ELG1 repair inh inconclusive, IL1B secr inh -51, DT40 TDP1 CPT inconclusive, TDP1 cell noCPT inconclusive (no result: VP16 counter, RORgamma inh)
O=C(NC12CC3CC(CC(C3)C1)C2)N1CCN(c2nc(-c3ccccc3)cs2)CC1	ELG1 repair inh inconclusive, VP16 counter inconclusive, IL1B secr inh inconclusive, DT40 TDP1 CPT inconclusive, TDP1 cell noCPT 18µM
COc1cc(NC(=O)c2cnc(N)s2)cc(C(=O)Nc2cccc(C(F)(F)F)c2)c1	DT40 TDP1 CPT inconclusive, TDP1 cell noCPT 18.4µM
COc1cc(OC)c(Nc2nc3ccccc3c3nncn23)cc1Cl	DT40 TDP1 CPT inconclusive (no result: ELG1 repair inh, VP16 counter, RORgamma inh, IL1B secr inh)
Cn1c(SCC(=O)Nc2ccc(C(N)=O)cc2)nc2c(c1=O)SCC2	ELG1 repair inh inconclusive
CCOC(=O)c1cn2nc(Oc3ccc(OC)cc3)ccc2n1	DT40 TDP1 CPT inconclusive, TDP1 cell noCPT 6.51µM
Cc1ccc(C(=O)N2CCCC(CCC(=O)N3CCN(c4ccccn4)CC3)C2)cc1C (configuration not stated)	ELG1 repair inh 12µM, IL1B secr inh inconclusive, DT40 TDP1 CPT inconclusive, TDP1 cell noCPT inconclusive
Cc1cc(-n2c(C)cc(C(=S)N3CCOCC3)c2C)ccc1Br	ELG1 repair inh inconclusive, VP16 counter inconclusive, RORgamma inh 8.91µM, IL1B secr inh inconclusive, DT40 TDP1 CPT 14.6µM, TDP1 cell noCPT 16.4µM
Fc1cccc(Cc2c(-c3ccc(Cl)cc3)nc3c(Cl)cc(C(F)(F)F)cn23)c1	none (no result: ELG1 repair inh, VP16 counter, RORgamma inh)
CCCCCCCN1CCN=C1N(C)C	DT40 TDP1 CPT inconclusive, TDP1 cell noCPT 16µM (no result: VP16 counter, RORgamma inh)
CN(C)c1ncc2nc(-c3cccc(C#N)c3)c(=O)n(CCC#N)c2n1	none (no result: ELG1 repair inh, IL1B secr inh)
CCCS(=O)(=O)N1CC(=O)N(c2ccccc2C)C(C)(C(=O)NC2CCCCC2)C1 (configuration not stated)	none (no result: ELG1 repair inh, VP16 counter, RORgamma inh, IL1B secr inh)
